In PubChem BioAssay AID1159580 (chemical genetic matrix, 2015):
Among all 5,500 compounds or so, about 2,000 (36%) were called active. Not shown: some 18% with an inconclusive outcome. Cut-off read from the data, not from the text of the source: active = normalized growth mostly below about 0.91 (no sharp cut-off); inconclusive = no clear call, values can overlap the other calls; inactive = mostly above about 0.92. This is one part of the list.

Assay: chemical genetic growth profiling, strain panel (AID 1159580);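 note: tested at 20 µM; growth read once vehicle control cultures reached saturation at 30 °C; 1 = growth at the plate median or of vehicle wells; lower values mean less growth of the strain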
Conditions: growth OD

Measured: normalized growth

CCCCCN=C(N)N/N=C\c1c[nH]c2ccc(OC)cc12
inactive: S. cerevisiae deletion strains, locus YJR043C, strain POL32, hits give low values 0.989 | S. cerevisiae deletion strains, locus YJR075W, strain HOC1, hits give low values 0.996 | S. cerevisiae deletion strains, locus YKL009W, strain mrt4, hits give low values 0.974 | S. cerevisiae deletion strains, locus YKL068W, hits give low values 0.993 | S. cerevisiae deletion strains, locus YKL085W, strain MDH1 (second series), hits give low values 0.956 | S. cerevisiae deletion strains, locus YKL085W, strain MDH1, hits give low values 0.956 | S. cerevisiae deletion strains, locus YKL160W, strain elf1, hits give low values 1.01 | S. cerevisiae deletion strains, locus YKL190W, strain CNB1, hits give low values 1.01 | S. cerevisiae deletion strains, locus YKR001C, strain vps1, hits give low values 1.03 | S. cerevisiae deletion strains, locus YKR026C, strain gcn3, hits give low values 1.01 | S. cerevisiae deletion strains, locus YKR091W, strain srl3, hits give low values 0.992 | S. cerevisiae deletion strains, locus YLL001W, strain dnm1, hits give low values 1.01 | S. cerevisiae deletion strains, locus YLL026W, hits give low values 1.01 | S. cerevisiae deletion strains, locus YLL041C, strain sdh2, hits give low values 1 | S. cerevisiae deletion strains, locus YLR027C, strain aat2, hits give low values 1 | S. cerevisiae deletion strains, locus YLR039C, strain RIC1, hits give low values 1.08 | S. cerevisiae deletion strains, locus YLR058C, strain SHM2, hits give low values 0.99 | S. cerevisiae deletion strains, locus YLR102C, strain apc9, hits give low values 1.02 | S. cerevisiae deletion strains, locus YLR221C, strain rsa3, hits give low values 0.986 | S. cerevisiae deletion strains, locus YLR258W, strain gsy2, hits give low values 0.995 | S. cerevisiae deletion strains, locus YLR262C, strain YPT6 (second series), hits give low values 1.04 | S. cerevisiae deletion strains, locus YLR262C, strain YPT6, hits give low values 1.01 | S. cerevisiae deletion strains, locus YLR268W, strain sec22, hits give low values 0.998 | S. cerevisiae deletion strains, locus YLR320W, strain mms22, hits give low values 0.98 | S. cerevisiae deletion strains, locus YLR330W, strain CHS5, hits give low values 1.01 | S. cerevisiae deletion strains, locus YLR342W, strain FKS1 (second series), hits give low values 0.989 | S. cerevisiae deletion strains, locus YLR342W, strain FKS1, hits give low values 1.01 | S. cerevisiae deletion strains, locus YLR357W, strain rsc2, hits give low values 0.975 | S. cerevisiae deletion strains, locus YLR370C, strain arc18, hits give low values 1 | S. cerevisiae deletion strains, locus YLR371W, strain rom2, hits give low values 1.03 | S. cerevisiae deletion strains, locus YLR384C, strain iki3, hits give low values 1.02 | S. cerevisiae deletion strains, locus YLR418C, strain cdc73, hits give low values 0.993 | S. cerevisiae deletion strains, locus YML016C, strain PPZ1, hits give low values 1 | S. cerevisiae deletion strains, locus YML032C, strain rad52, hits give low values 1.02 | S. cerevisiae deletion strains, locus YML120C, strain ndi1, hits give low values 1.01 | S. cerevisiae deletion strains, locus YML124C, strain tub3, hits give low values 1.02 | S. cerevisiae deletion strains, locus YMR058W, strain fet3, hits give low values 1.01 | S. cerevisiae deletion strains, locus YMR078C, strain ctf18, hits give low values 1.03 | S. cerevisiae deletion strains, locus YMR125W, strain sto1, hits give low values 0.979 | S. cerevisiae deletion strains, locus YMR129W, hits give low values 1.01 | S. cerevisiae deletion strains, locus YMR205C, strain PFK2, hits give low values 0.994 | S. cerevisiae deletion strains, locus YMR223W, strain ubp8, hits give low values 1.01 | S. cerevisiae deletion strains, locus YMR231W, strain pep5, hits give low values 1.02 | S. cerevisiae deletion strains, locus YMR263W, strain SAP30, hits give low values 1.01 | S. cerevisiae deletion strains, locus YMR307W, strain GAS1, hits give low values 0.973 | S. cerevisiae deletion strains, locus YNL067W, strain RPL9B, hits give low values 0.998 | S. cerevisiae deletion strains, locus YNL071W, strain lat1, hits give low values 1 | S. cerevisiae deletion strains, locus YNL128W, strain TEP1, hits give low values 0.995 | S. cerevisiae deletion strains, locus YNL153C, strain GIM3, hits give low values 1 | S. cerevisiae deletion strains, locus YNL209W, strain ssb2, hits give low values 1 | S. cerevisiae deletion strains, locus YNL233W, strain BNI4, hits give low values 0.985 | S. cerevisiae deletion strains, locus YNL248C, strain rpa49, hits give low values 0.991 | S. cerevisiae deletion strains, locus YNL250W, strain rad50, hits give low values 1.02 | S. cerevisiae deletion strains, locus YNL271C, strain bni1, hits give low values 1.02 | S. cerevisiae deletion strains, locus YNL298W, strain CLA4, hits give low values 1.02 | S. cerevisiae deletion strains, locus YNL307C, strain MCK1, hits give low values 1.04 | S. cerevisiae deletion strains, locus YNL322C, strain KRE1 (second series), hits give low values 1.02 | S. cerevisiae deletion strains, locus YNL322C, strain KRE1, hits give low values 1 | S. cerevisiae deletion strains, locus YNR049C, strain mso1, hits give low values 1.01 | S. cerevisiae deletion strains, locus YNR052C, strain pop2, hits give low values 1.03 | S. cerevisiae deletion strains, locus YOL006C, strain TOP1, hits give low values 0.995 | S. cerevisiae deletion strains, locus YOL012C, strain htz1 1.66 | S. cerevisiae deletion strains, locus YOL147C, strain pex11, hits give low values 1.03 | S. cerevisiae deletion strains, locus YOR001W, strain rrp6, hits give low values 0.995 | S. cerevisiae deletion strains, locus YOR061W, strain CKA2, hits give low values 0.995 | S. cerevisiae deletion strains, locus YOR069W, strain VPS5, hits give low values 1.01 | S. cerevisiae deletion strains, locus YOR070C, strain gyp1, hits give low values 1 | S. cerevisiae deletion strains, locus YOR080W, strain dia2, hits give low values 1 | S. cerevisiae deletion strains, locus YOR083W, strain WHI5, hits give low values 0.991 | S. cerevisiae deletion strains, locus YOR106W, strain vam3, hits give low values 0.995 | S. cerevisiae deletion strains, locus YOR136W, strain idh2, hits give low values 1.03 | S. cerevisiae deletion strains, locus YOR144C, strain elg1, hits give low values 1.01 | S. cerevisiae deletion strains, locus YOR184W, strain ser1, hits give low values 1.02 | S. cerevisiae deletion strains, locus YOR265W, strain rbl2, hits give low values 1.01 | S. cerevisiae deletion strains, locus YOR270C, strain vph1, hits give low values 1.05 | S. cerevisiae deletion strains, locus YOR290C, strain snf2, hits give low values 0.984 | S. cerevisiae deletion strains, locus YOR316C, strain cot1, hits give low values 1.02 | S. cerevisiae deletion strains, locus YPL051W, strain arl3, hits give low values 1 | S. cerevisiae deletion strains, locus YPL055C, strain LGE1, hits give low values 0.993 | S. cerevisiae deletion strains, locus YPL078C, strain atp4, hits give low values 1.03 | S. cerevisiae deletion strains, locus YPL106C, strain sse1, hits give low values 1.01 | S. cerevisiae deletion strains, locus YPL240C, strain hsp82, hits give low values 1 | S. cerevisiae deletion strains, locus YPL241C, strain CIN2, hits give low values 1.05 | S. cerevisiae deletion strains, locus YPR119W, strain clb2, hits give low values 1.02 | S. cerevisiae deletion strains, locus YPR141C, strain kar3, hits give low values 1.02 | S. cerevisiae deletion strains, locus YPR163C, strain tif3, hits give low values 1.02 | S. cerevisiae deletion strains, locus YPR167C, strain met16, hits give low values 1.02 | S. cerevisiae deletion strains, strain wtn01, hits give low values 1.01 | S. cerevisiae strains, strain wild type, hits give low values 1
